# Screening results as filed in PubChem BioAssay.
# Shown are actives, neighbours in structure and some others; about 2% of the full set was active somewhere.
# PME-1 inh: blocks human protein phosphatase methylesterase 1; inhibition, % at 5.9 µM; hit rate 0.53% among 320,000; recombinant PME-1, FP-Rh probe fluorescence polarization;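 active = inhibition above the campaign mean of all compounds plus 3 SD, cut at about 26% in these data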;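 also: competitive labeling of PME-1 active site by serine hydrolase directed probe; inhibitors block probe labeling so polarization falls and inhibition rises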
# Target sequence (Q9Y570 whole entry, looked up): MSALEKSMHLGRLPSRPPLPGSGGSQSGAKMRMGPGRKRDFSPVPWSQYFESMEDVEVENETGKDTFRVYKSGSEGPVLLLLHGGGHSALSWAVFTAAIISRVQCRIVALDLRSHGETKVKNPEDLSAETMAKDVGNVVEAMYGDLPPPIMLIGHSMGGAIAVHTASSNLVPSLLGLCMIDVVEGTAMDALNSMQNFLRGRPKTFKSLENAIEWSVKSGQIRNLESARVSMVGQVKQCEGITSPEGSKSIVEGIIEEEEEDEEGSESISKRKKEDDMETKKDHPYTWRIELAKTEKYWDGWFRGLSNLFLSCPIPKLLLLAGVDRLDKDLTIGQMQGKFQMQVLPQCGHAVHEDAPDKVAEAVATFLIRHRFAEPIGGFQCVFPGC
# PREPL inhibitor: human PREPL enzyme inhibition | Q4J6C6 | recombinant PREPL, fluorescence polarization activity-based probe | inhibition, % at 5.96 µM | hit rate 0.68% among 320,000 | AID 2751; in the data active = inhibition above about 43%
# LYPLA2 inh: blocks human lysophospholipase 2, a PME1 counter-screen | recombinant LYPLA2, FP-Rh probe fluorescence polarization | inhibition, % at 5.9 µM | hit rate 0.38% among 320,000 | AID 2177 | O95372;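 active = inhibition above the screen-wide mean plus 3 SD, limit set per campaign, cut at about 26% in these data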
# Fam108B counter: Fam108B inhibition, counter-screen for RBBP9 inhibitors | recombinant Fam108B, FP-Rh probe fluorescence polarization | inhibition, % at 9.51 µM | hit rate 0.33% among 300,000;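 active = inhibition above the screen mean inhibition plus 3 SD, computed separately per campaign, cut at about 18% in these data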;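 also: inhibitors lower polarization as less probe binds the enzyme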
# GSTO1 counter: blocks human GSTO1 in RBBP9 counter-screen; P78417; recombinant GSTO1, activity-based probe fluorescence polarization; inhibition, % at 5.96 µM; hit rate 1.1% among 300,000;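 active = inhibition above the campaign mean inhibition plus 3 SD, cut at about 35% in these data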
# Target sequence (P78417 whole entry, looked up): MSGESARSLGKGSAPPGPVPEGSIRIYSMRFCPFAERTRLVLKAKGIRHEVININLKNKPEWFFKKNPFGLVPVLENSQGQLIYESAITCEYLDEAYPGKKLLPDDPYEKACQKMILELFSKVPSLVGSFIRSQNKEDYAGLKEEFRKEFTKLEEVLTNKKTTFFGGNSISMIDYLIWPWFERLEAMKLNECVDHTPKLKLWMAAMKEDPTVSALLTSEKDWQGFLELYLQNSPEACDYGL
# LYPLA1 counter: counter-screen for PME1 inhibitors: inhibitors of human LYPLA1; inhibition, % at 5.9 µM; AID 2174; O75608; hit rate 0.16% among 320,000; recombinant LYPLA1, FP-Rh probe fluorescence polarization;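 active = inhibition above the mean of all tested compounds plus 3 SD, set per campaign, cut at about 14% in these data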;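 also: inhibitors block serine hydrolase probe labeling of LYPLA1 so polarization falls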
# A number is an active result; – = inactive; · = no result given.
SMILES,PME-1 inh,PREPL inhibitor,LYPLA2 inh,Fam108B counter,GSTO1 counter,LYPLA1 counter
O=C(Oc1ccc(OC(=O)c2ccncc2)cc1)c1ccncc1,–,–,–,–,35.0,–
c1ccc2sc(Nc3nc4cc5c(cc4s3)OCO5)nc2c1,47.2,–,–,–,–,–
COc1ccc(CNC(=O)CSc2nc3[nH]ncc3c(=O)n2-c2ccccc2Br)cc1,–,–,–,–,42,–
C#CCOCCOCCOCCNc1nc(N2CCN(C(=O)CCCCCCCCCCNC(=O)[C@@H](CCSC)n3cc(CCO)nn3)CC2)nc(N2CCN(C(=O)CCCCCCCCCCNC(=O)[C@H]([C@@H](C)CC)n3cc(CCCCN=C(N)N)nn3)CC2)n1,–,–,–,–,–,–
O=C(CN1CCN(S(=O)(=O)c2ccccc2)CC1)Nc1ccc2c(c1)CCC2,–,–,–,–,–,–
O=C(c1ccco1)c1coc2c1cc(O)c1ccccc12,–,–,–,–,43.2,–
COc1ccc(/C=N/Nc2cc(N(C)C)nc(N(C)C)n2)cc1,–,–,–,–,52.4,–
Cc1cc(C(=O)CC#N)c(C)n1-c1ccc(OC(F)F)cc1,36,–,–,–,–,–
CC(C)(C)c1ccc(OCC(=O)N/N=C/c2ccc(N3CCOCC3)cc2)cc1,–,65,–,–,–,–
Cc1cc(N/N=C/c2ccccc2O)c2ccccc2n1,–,–,–,–,–,–
Cc1ccc(C(=O)NCC(=O)OCN2C(=O)c3ccccc3C2=O)cc1C,–,–,–,·,·,–
CCOC(=O)CCCSc1nc2sc3c(c2c(=O)[nH]1)CCC3,–,–,–,–,–,–
CC(=O)n1cc(N(C(=O)CCl)c2ccccc2)c2ccccc21,–,–,–,–,76.9,–
Cc1ccc(S(=O)(=O)c2nnn3c2nc(N2CCOCC2)c2ccccc23)c(C)c1,27,–,–,–,–,–
O=Cc1[nH]c2ccccc2c1N(C(=O)CCl)c1ccc([N+](=O)[O-])cc1,–,–,–,–,73.3,–
Cc1ccc2cccc(OCC(=O)Nc3cccc(S(=O)(=O)N4CCCC4)c3)c2n1,–,–,–,·,·,–
CC(C)c1ccccc1NC(=O)CSc1n[nH]c(=O)n1C1CC1,–,–,–,·,·,–
C=C(C)COc1ccc(-c2[nH]ncc2-c2ccc(OC)c(OC)c2)c(O)c1,29.2,–,–,–,–,–
COC(=O)c1ccccc1C(=O)c1ccc2c(c1)NC(=O)CO2,39.4,–,–,–,–,–
Cc1ccc(-n2nc(C)c3c2OC(N)=C(C#N)C3c2ccoc2)cc1 (centres undefined),–,–,–,–,36,–
COc1ccc(-n2c(C)cc(C(=O)COc3ccc(C)nc3[N+](=O)[O-])c2C)cc1,–,–,26,–,–,–
CCCn1c(SCC(=O)N2CC(=O)Nc3ccccc32)n[nH]c1=O,·,–,·,·,·,·
CCc1nnc(NC(=O)c2sc3nc4c(cc3c2N)CCCCCC4)s1,29.0,–,–,–,–,–
O=C(COc1ccccc1)NCC(=O)N/N=C/c1ccccc1,–,–,–,–,–,–
Cc1ccc(NC(=O)CN(C)C(=O)Cc2c[nH]c3ccccc23)cc1,·,–,·,·,·,·
SMILES,PME-1 inh,PREPL inhibitor,LYPLA2 inh,Fam108B counter,GSTO1 counter,LYPLA1 counter
CCOc1ccc(S(=O)(=O)N(C)CC(=O)NCc2ccco2)cc1,–,–,–,–,–,–
O=C(CN(C(=O)CCC(=O)Nc1ccccn1)C1CCCC1)NCc1ccc(F)cc1,–,–,–,–,–,–
CC(OC(=O)CCCN=C1NS(=O)(=O)c2ccccc21)C(=O)Nc1ccc(F)c(F)c1F (centres undefined),–,–,–,–,–,–
O=S1(=O)Nc2c(ccc3cccnc23)-c2ccccc21,–,–,–,–,55,–
NC(=O)c1ccc(Oc2ccc3ccc(=O)oc3c2)c([N+](=O)[O-])c1,–,–,38,–,–,–
O=C(CNc1cccc2ccccc12)N/N=C/C(Br)=C/c1ccccc1,27,–,–,–,–,–
C[C@@H]1CN([C@H](C)CO)C(=O)c2cc(NS(=O)(=O)c3cn(C)cn3)ccc2O[C@H]1CN(C)C(=O)Nc1ccccc1,·,–,·,·,·,·
Nc1ccc2oc(-c3ccccc3Cl)nc2c1,–,–,–,–,–,–
COc1ccc(OC)c(C2CC(=O)N3CN(c4ccccc4)CSC3=C2C#N)c1 (centres undefined),–,–,–,–,–,–
Cc1ccc(-c2[nH]nc3c2C(c2ccoc2)C(C#N)=C(N)O3)cc1C (centres undefined),–,–,–,–,44,–
Cc1nnc(NN)n(N)c1=O,–,–,–,–,37,–
COc1ccc(-c2cc(-c3ccc(C)cc3)n[nH]2)c(O)c1,47.3,–,–,–,–,–
Cn1cnnc1SCc1ccc(C(=O)N=Nc2c(O)n(Cc3ccc(Cl)cc3)c3ccccc23)cc1,–,–,26.5,–,–,–
CCOC(=O)c1sc2nc(CC(=O)OC)nc(N3CCN(c4ccc(OC)cc4)CC3)c2c1C,–,48.1,–,–,–,–
COc1ccc(N2CCN(C(=O)CCC(=O)N3CC(C)Oc4ccccc43)CC2)cc1 (centres undefined),–,–,–,–,–,–
COc1cc(C2Nc3cccc4cccc(c34)N2)ccc1O,27,–,–,–,–,–
O=[N+]([O-])CC(=Nc1ccc(Cl)cc1)N/N=C\c1oc(O)c2ccccc12,52,–,–,–,–,–
COC(=O)c1ccc(CSCc2ccc(C#N)cc2)cc1,–,–,–,–,–,–
O=C(O)CCCCCN1C(=O)c2ccc(C(=O)O)cc2C1=O,–,–,–,–,–,–
Nc1nc(CCl)nc(N(c2ccccc2)c2ccccc2)n1,–,–,–,–,78,–
O=C1/C(=C/Nc2ccc3c(c2)OCO3)CCc2ccccc21,30.3,–,–,–,–,–
O=C(COC(=O)c1ccc2c(c1)OCCO2)NC1CCCCC1,–,–,–,·,·,–
COc1ccccc1Nc1nc(-c2cccc(N3C(=O)c4ccccc4C3=O)c2)cs1,–,–,–,–,–,–
Cc1ccc(-n2nc(C)c3c2OC(N)=C(C#N)C3c2ccco2)cc1 (centres undefined),–,–,–,–,36,–
Cc1cc(-n2c(C)cc(C(=O)CCl)c2C)no1,–,–,–,–,83,–
COc1ccccc1NS(=O)(=O)c1cccc(-n2c(O)c(C=Nc3ccccc3C(=O)O)c3ccccc3c2=O)c1,82,–,–,–,–,–
O=C(Nc1c(F)cccc1F)C1CCN(C(=O)c2cccs2)CC1,–,–,–,–,–,–
O=C1NC2=C(C(=O)OC2)C(c2ccc(OC(F)(F)F)cc2)N1 (centres undefined),–,–,–,–,–,–
CCN1C/C(=C/c2ccc(OC)c(O)c2)C(=O)/C(=C/c2ccc(OC)c(O)c2)C1,–,–,–,–,–,–
O=C(COc1ccc2ccc(=O)oc2c1)Nc1ccc(N2CCOCC2)cc1,–,–,–,–,–,–
